Bioassay records: PubChem BioAssay, Broad Institute
Shown is part of a subset that was picked to be rich in hits.
DUX4 txn inh – DUX4-mediated transcription inhibition; 37,000 compounds, 0.8% hits; 293T-iDUX4 ZSCAN4-Gaussia luciferase reporter, 24 h; stronger effect = lower value; activity change, negative = inhibition, % (concentration not given with the values);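 active = mean inhibition of at least 10% in the main channel, exceeding the control channel by a set limit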;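 also: 0% = median of neutral control wells and -100% = median of positive control wells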
Active calls of the source: *; ! = not active in a repeat.

SMILES	DUX4 txn inh
C[C@@H]1CN([C@H](C)CO)C(=O)c2c(c3ccccc3n2C)-c2ccccc2CO[C@@H]1CN(C)C(=O)Nc1ccccc1C(F)(F)F	-1
CCCC(=O)N1CCC2(CC1)CN(Cc1nccs1)[C@H](CO)c1[nH]c3cc(OC)ccc3c12	-1
CN1c2ccc(Br)cc2[C@@H]2[C@@H](CCN2S(=O)(=O)c2ccccc2F)[C@H]1CO	3
C[C@H]1CN([C@@H](C)CO)C(=O)c2cccc(NC(=O)c3ccc(-c4nccs4)cc3)c2O[C@H]1CN(C)C(=O)Nc1ccc(C(F)(F)F)cc1	2
COc1ccccc1-c1ccc2n(c1=O)C[C@H]1[C@H](CO)[C@@H](C(=O)NC3CCC3)N(C(C)=O)[C@@H]21	5
O=C(C[C@@H]1C[C@H]2c3cc(NC(=O)CC4CC4)ccc3O[C@H]2[C@H](CO)O1)NCc1cc(F)ccc1F	-3
O=C(C[C@@H]1CC[C@@H](NC(=O)c2ccccn2)[C@H](CO)O1)NCc1cc(F)cc(F)c1	-1
O=S(=O)(c1ccc(F)cc1)N1CCCCN2[C@H](CO)[C@H](c3ccc(C4=CCCCC4)cc3)[C@@H]2C1	-42*
N#Cc1cccc(-c2ccc(C3[C@H]4CNC[C@@H]3N4Cc3cccc(-c4ccncc4)c3)cc2)c1 (some centres undefined)	-5
CO[C@@H]1CN(C)C(=O)c2ccc(NS(C)(=O)=O)cc2OC[C@H](C)N(C(=O)CN(C)C)C[C@H]1C	5
Cc1ccccc1S(=O)(=O)N1CCCCN2[C@H](C1)[C@@H](c1ccc(-c3cccc(F)c3)cc1)[C@@H]2CO	7
CC(C)CC#Cc1ccc([C@H]2[C@@H](CO)N3C(=O)CN(C(=O)Cc4cccnc4)C[C@@H]23)cc1	1
CO[C@H]1CN(C)C(=O)c2cc(NS(C)(=O)=O)ccc2OC[C@H](C)N(CCC(F)(F)F)C[C@H]1C	-1
C[C@@H]1CN([C@@H](C)CO)C(=O)c2c(c3ccccc3n2C)-c2ccccc2CO[C@@H]1CN(C)Cc1ccc(C(F)(F)F)cc1	-27*
CC(C)CC#Cc1ccc([C@@H]2[C@@H](CO)N3CCCCN(S(=O)(=O)Cc4ccccc4)C[C@@H]23)cc1	-14*
COc1ccccc1NC(=O)N1[C@H](C#N)[C@H](c2ccccc2)[C@@H]1CO	-1
O=C(c1ccc(F)cc1)N1CC[C@@H]2[C@H](CO)Nc3ccc(C#CC4CC4)cc3[C@@H]21	0
Cc1ccccc1S(=O)(=O)N1CC[C@@H]2[C@@H](CO)N(C)c3ccc(Br)cc3[C@@H]21	-23*
N#Cc1cccc(-c2ccc3c(c2)[C@H]2[C@H](CCN2C(=O)c2ccncc2)[C@@H](CO)N3)c1	7
CS(=O)(=O)Nc1ccc2c(c1)[C@@H]1C[C@H](CC(=O)O)O[C@H](CO)[C@@H]1O2	8
O=C(C[C@@H]1C[C@@H]2c3cc(NC(=O)c4ccc5c(c4)OCO5)ccc3O[C@@H]2[C@@H](CO)O1)NCCN1CCCCC1	-5
CCS(=O)(=O)N1CCCCN2[C@H](CO)[C@@H](c3ccc(-c4ccccc4C)cc3)[C@@H]2C1	10
CC(=O)N1CC(=O)N2[C@@H](CO)[C@H](c3ccc(C#Cc4cccnc4)cc3)[C@@H]2C1	4
O=C(Nc1ccc(Cl)cc1)N[C@@H]1CC[C@H](CCn2cc(-c3ccccc3F)nn2)O[C@H]1CO	-5
OC[C@@H]1[C@@H](c2ccc(/C=C/c3ccccc3)cc2)[C@@H]2CN(Cc3cncnc3)CCCCN12	0
SMILES	DUX4 txn inh
O=C(C[C@H]1C[C@H]2c3cc(NC(=O)Cc4ccncc4)ccc3O[C@H]2[C@@H](CO)O1)NCCc1ccccc1	-8
CCC(=O)N1CC2(C1)CN(Cc1ccc(OC)cc1)[C@H](CO)c1[nH]c3cc(OC)ccc3c12	2
CCN(C[C@@H]1N[C@H](CO)[C@H]1c1ccc(C2=CCCC2)cc1)C(=O)c1ccncc1	-7
Cc1cccc(S(=O)(=O)N2CCCCN3[C@@H](CO)[C@H](c4ccc(C#C[C@@H](C)O)cc4)[C@@H]3C2)c1	-26*
O=S(=O)(c1ccc(F)cc1)N1CCCCN2[C@@H](CO)[C@H](c3ccc(C#CC4CC4)cc3)[C@@H]2C1	-26*
N#Cc1cccc(-c2ccc(C3[C@@H]4CN(Cc5cocn5)C[C@H]3N4)cc2)c1 (some centres undefined)	5
C[C@@H]1CN([C@@H](C)CO)C(=O)c2cc(NC(=O)CCCN(C)C)ccc2O[C@@H](C)CCCCO[C@@H]1CN(C)S(=O)(=O)c1cn(C)cn1	1
COc1ccccc1-c1ccc([C@H]2[C@@H](CO)N3CCCCN(C(=O)NC4CCCC4)C[C@H]23)cc1	-23*
C(=C\c1ccc(C2[C@H]3CNC[C@@H]2N3Cc2cncnc2)cc1)/c1ccccc1 (some centres undefined)	4
OC[C@@H]1Nc2ccc(-c3ccc(F)cc3)cc2[C@H]2[C@@H]1CCN2Cc1ccc(F)cc1	-3
CCS(=O)(=O)N1CCCCN2[C@H](CO)[C@H](c3ccc(-c4ccccc4C)cc3)[C@H]2C1	-5
O=C(Nc1ccccc1)N1CC(=O)N2[C@H](C1)[C@H](c1ccc(C#CC3CCCCC3)cc1)[C@@H]2CO	-2
C[C@H]1CN([C@@H](C)CO)C(=O)CCCn2nncc2CO[C@H]1CN(C)Cc1ccc(O)cc1	0
COc1ccc(CN2CC3(C2)CN(C(=O)Nc2ccc(F)cc2)[C@@H](CO)c2[nH]c4cc(OC)ccc4c23)cc1	-39*
CCNC(=O)Nc1ccc2c(c1)C(=O)N(C)[C@@H]1CC[C@H](CC(=O)NCc3ccccc3F)O[C@H]1CO2	0
COc1ccccc1CN1[C@@H](CO)[C@@H](c2ccccc2)C12CN(C(C)=O)C2	3
O=C(C[C@@H]1C[C@H]2c3cc(NC(=O)Cc4ccncc4)ccc3O[C@H]2[C@H](CO)O1)NCc1cc(F)ccc1F	-4
C[C@@H]1CN([C@H](C)CO)C(=O)c2c(c3ccccc3n2C)-c2ccccc2CO[C@H]1CN(C)Cc1ccc(O)cc1	8
COc1ccc(CN2CC3(CCN(C(=O)c4ccccc4)CC3)c3c([nH]c4cc(OC)ccc34)[C@@H]2CO)cc1	-2
COc1ccccc1NC(=O)N1[C@@H](C#N)[C@H](c2ccccc2)[C@@H]1CO	-1
C[C@H]1CN([C@@H](C)CO)C(=O)c2c(c3ccccc3n2C)-c2ccccc2CO[C@H]1CN(C)C	6
N#Cc1ccc(-c2ccc(C3[C@@H]4CN(C(=O)Cc5ccccc5)C[C@H]3N4)cc2)cc1 (some centres undefined)	-53*!
C/C=C/c1ccc(C2[C@@H]3CN(Cc4cccc(OC)c4)C[C@H]2N3)cc1 (some centres undefined)	-5
CN1CCN(C(=O)C[C@@H]2CC[C@@H](NC(=O)c3ccc4c(c3)OCO4)[C@H](CO)O2)CC1	2
COc1ccc2c3c(n(C)c2c1)[C@H](CO)NCC31CN(Cc2ccccc2Cl)C1	4
SMILES	DUX4 txn inh
COc1ccccc1C#Cc1ccc2c(c1)[C@@H]1NCC[C@@H]1[C@H](CO)N2	-23*
O=C(Nc1cccc(F)c1)N1C[C@@H]2[C@H](c3ccccc31)[C@@H](CO)N2C(=O)Cc1ccccc1	-5
N#Cc1ccc(-c2ccc([C@H]3[C@H]4CN(C(=O)Nc5ccc(F)cc5)CCCCN4[C@H]3CO)cc2)cc1	39
COc1cccc(CN2CC3(C2)[C@H](c2ccccc2)[C@@H](CO)N3Cc2ccccc2OC)c1	-36*
O=C(c1ccccc1)N1[C@@H](CO)[C@@H](c2ccccc2)C12CN(Cc1nccs1)C2	-8
N#C[C@H]1[C@H](c2ccc(C#Cc3cccc(F)c3)cc2)[C@@H](CO)N1C(=O)C1CCC1	1
OC[C@H]1[C@H](c2ccccc2)C2(CN(Cc3ccccc3F)C2)N1Cc1ccccc1F	-35*
